Assay outcomes (PubChem)
SIRT5 inh – blocks human SIRT5 desuccinylation of peptide; Q9NXA8; Purified SirT5, succinyl-peptide AMC, trypsin-coupled fluorescence; inhibition, % at 15 µM; actives 1.1% (n = 330,000); in the data active = inhibition above about 15%; inconclusive = no clear call, values can overlap the other calls
Target sequence (Q9NXA8 whole entry, looked up): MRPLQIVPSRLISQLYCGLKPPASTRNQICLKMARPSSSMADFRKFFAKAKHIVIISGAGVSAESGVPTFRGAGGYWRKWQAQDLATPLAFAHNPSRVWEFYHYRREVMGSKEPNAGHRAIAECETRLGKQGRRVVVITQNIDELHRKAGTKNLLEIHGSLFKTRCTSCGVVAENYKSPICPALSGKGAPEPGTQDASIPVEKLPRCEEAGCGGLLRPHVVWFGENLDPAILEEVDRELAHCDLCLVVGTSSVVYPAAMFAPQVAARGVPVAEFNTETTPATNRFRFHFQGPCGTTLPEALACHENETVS
PAX8 reporter – inhibitors of PAX8 transcriptional activity in RMG-I cells | RMG-I TPO-luciferase reporter, SteadyGlo, 24 h | inhibition, % at 12.6 µM | actives 1.2% (n = 360,000);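 active = mean replicate inhibition at least 60% with every replicate also reaching 60%; inconclusive = only one of the two criteria is met; inactive = mean below 60% and not all replicates reaching 60%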;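 also: luciferase light reporting Pax8 driven TPO promoter activity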
LGR2 inh – blocks bursicon-induced cAMP signaling via Drosophila LGR2; HEK293 LGR2, CRE-luciferase, bursicon-stimulated, 4 h; inhibition, % at 9.99 µM; actives 0.35% (n = 380,000);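 active = drop in luminescence signal, shown as inhibition above about 50% in the replicate tests, limit read from the data, passing the limit was not always enough; inconclusive = probably only some replicates passing the limit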;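 also: agonist challenge used bursicon conditioned medium at about half maximal strength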
EWS-Fli inh – inhibitors of EWS/Fli oncoprotein transcriptional activity. A673 NR0B1-luciferase reporter, viability-normalised. inhibition, % at 12.6 µM. actives 0.67% (n = 350,000);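 active = mean inhibition of at least 50% after viability correction, with every replicate also passing that limit; inconclusive = mean reaches 50% but only one of two replicates passes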;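 also: firefly luciferase signal divided by Alamar Blue viability fluorescence both relative to DMSO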
PGC1a acetyl inh – lowers PGC1a acetylation signal in U2OS cells; AlphaScreen anti-acetyl-lysine; with virally co-expressed GCN5 acetyltransferase; inhibition, % at 15.6 µM; actives 0.17% (n = 350,000);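 active = every replicate shows inhibition of at least 40%; inconclusive = mean inhibition at least 40% but some replicate below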
rRNA inh HTS – inhibitors of bacterial rRNA selective over humanized ribosomes; E. coli WT GFP vs humanized-ribosome RFP mutants, fluorescence, 24 h; hits give low values; DMSO median 0, no signal -100; AID 720706; actives 1.6% (n = 350,000); GFP signal change (wild-type ribosome), % (no concentration beside the values);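 active = significant combined selectivity score with lowered wild-type GFP, culture density cut under 30%, mutant RFP and density less affected; inactive = any of these conditions unmet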
Numbers stand for hits; . = inactive; ? = inconclusive; / = no result shown; ! = not confirmed by another sample. Shown are actives, neighbours in structure and some others; about 3.4% of the full set was active somewhere.

SMILES | SIRT5 inh | PAX8 reporter | LGR2 inh | EWS-Fli inh | PGC1a acetyl inh | rRNA inh HTS
CCn1c(SCc2ccccc2)nc2ccccc2c1=O | . | . | . | . | / | -32
O=C1Cc2ccccc2Sc2ccc(O)cc21 | . | . | . | . | / | .
CCOC(=O)N1CCN(C(=O)CSc2ccc3nnc(-c4ccccn4)n3n2)CC1 | 16.2 | . | . | . | . | .
CCC(=O)N1CC2(C1)CN(C(=O)CC)[C@H](CO)c1[nH]c3cc(OC)ccc3c12 | . | / | . | . | / | .
O=[N+]([O-])c1ccc(S(=O)Cc2ccccc2)c([N+](=O)[O-])c1 (stereo not drawn) | . | 121 | 60 | . | / | .
NC(=S)NN=Cc1cc(-c2cccc(N)c2)ccn1 | / | 94.1 | . | . | . | .
S=c1nc[nH]c2c1cnn2Cc1ccccc1 | . | . | . | . | 45 | .
O=C(C[C@H]1C[C@H]2c3cc(NC(=O)c4cccnc4)ccc3O[C@H]2[C@@H](CO)O1)NCCN1CCCCC1 | . | . | . | . | . | .
O=C(C[C@H]1C[C@@H]2c3cc(NC(=O)c4cccnc4)ccc3O[C@@H]2[C@@H](CO)O1)NCC(F)(F)F | . | . | . | . | . | .
CC(C)c1cn(CC[C@H]2CC[C@@H](NS(=O)(=O)Cc3ccccc3)[C@H](CO)O2)nn1 | . | . | . | . | . | .
COc1cccc(/C=C2\SC(=S)N(CCC(=O)N3CCCCC3CCO)C2=O)c1 (stereo not drawn) | . | 70 | . | . | . | .
CCc1ccc2[nH]c3nc(N/N=C/c4ccc(O)cc4O)nnc3c2c1 | . | 105.1 | . | . | / | .
CCOc1cccc(/C=C/c2ccc3cccc(O)c3n2)c1O | . | . | . | . | / | .
CC1=C(C(=O)OCc2ccccc2)C(c2cccnc2)c2c(n(C)c(=O)n(C)c2=O)N1 (stereo not drawn) | . | . | . | . | . | -17!
CN1c2ccc(-c3ccccc3)cc2[C@H]2[C@H](CCN2C(=O)Cc2ccccc2)[C@@H]1CO | . | . | . | . | . | .
C[C@@H]1CN([C@H](C)CO)C(=O)c2cc(NC(=O)Nc3ccc(C(F)(F)F)cc3)ccc2O[C@@H](C)CCCCO[C@H]1CN(C)Cc1ccc2c(c1)OCO2 | . | 108 | . | 77 | . | .
COc1ccc(Cl)cc1C(=O)Nc1nc2ccccc2[nH]1 | . | . | 79 | 72 | / | .
COc1ccc2c3c([nH]c2c1)[C@H](CO)N(C(=O)NC(C)C)CC31CN(C(=O)c2ccccn2)C1 | / | / | / | / | / | .
CCN(CC)CCN(C(=O)c1ccc(Br)s1)c1nc2cc3c(cc2s1)OCO3 | . | . | . | . | / | .
CCCNC(=O)Nc1ccc2c(c1)C(=O)N(C)C[C@H](OC)[C@H](C)CN(CCC)[C@H](C)CO2 | . | . | . | . | . | .
COc1ccc(S(=O)(=O)N(C)C[C@H]2Oc3c(NC(=O)C4CC4)cccc3C(=O)N([C@@H](C)CO)C[C@H]2C)cc1 | . | / | . | . | . | .
Cc1cc(C)nc(SCC(=O)NC2=NC(=O)C(C)S2)n1 (stereo not drawn) | . | / | / | . | / | .
CNC(=S)Nc1ccc2[nH]c(=O)[nH]c2c1 | 21 | . | . | . | . | .
CCOc1ccccc1NC(=O)CSc1nnnn1Cc1ccccc1 | / | / | / | / | . | /
COCC(=O)Nc1ccc2c(c1)OC[C@H](C)N(CCC(F)(F)F)C[C@H](C)[C@@H](OC)CN(C)C2=O | . | . | . | . | . | .
SMILES | SIRT5 inh | PAX8 reporter | LGR2 inh | EWS-Fli inh | PGC1a acetyl inh | rRNA inh HTS
COCC(=O)N1CCC2(CC1)CN(Cc1cccc(OC)c1)[C@H](CO)c1c2c2ccc(OC)cc2n1C | / | / | / | / | / | .
O=C(O)c1cc(N/N=C/C(Cl)=C/c2ccccc2)ccc1Cl | . | . | 73 | . | / | .
CO[C@H]1CN(C)C(=O)c2ccc(NS(=O)(=O)c3ccccc3C)cc2OC[C@H](C)NC[C@@H]1C | . | / | . | . | . | .
C/C=C/c1ccc([C@H]2[C@@H](CO)N(CC3CCCC3)[C@H]2CNC(=O)NC(C)C)cc1 | / | / | / | / | / | .
CCOc1ccccc1NC(=O)c1ccc(OCC)c([N+](=O)[O-])c1 | . | . | . | . | / | .
CS(=O)(=O)Nc1ccc2c(c1)[C@@H]1C[C@@H](CC(=O)NCc3ccc(-c4ccccc4)cc3)O[C@@H](CO)[C@@H]1O2 | / | 81.9 | . | 56.6 | . | .
CCS(=O)(=O)N1CC2(C1)[C@H](c1ccccc1)[C@H](CO)N2CCC(F)(F)F | . | . | . | . | . | .
O=C1C=C(N2CCOCC2)c2cccc3cccc1c23 | / | . | . | . | . | .
O=C(NC1CCCCC1)C(c1ccccn1)N(C(=O)c1csnn1)C1CCCCC1 (stereo not drawn) | 15 | . | . | . | . | .
COc1ccccc1S(=O)(=O)N(C)C[C@@H]1OCc2ccccc2-c2c(n(C)c3ccccc23)C(=O)N([C@@H](C)CO)C[C@H]1C | . | 69.2 | . | . | . | .
C[C@H](CO)N1C[C@H](C)[C@@H](CN(C)Cc2ccc(Cl)c(Cl)c2)OCc2ccccc2-c2c(n(C)c3ccccc23)C1=O | / | / | / | / | / | .
COc1ccc2c3c([nH]c2c1)[C@H](CO)N(C(=O)Nc1ccc(F)cc1)CC31CCN(Cc2nccs2)CC1 | / | / | / | / | / | .
CN(C)CCNc1oc(COc2ccc(-c3ccccc3)cc2)nc1C#N | / | / | . | . | 58.5 | -35.6
CCNC(=O)CSc1nnc(-c2cccs2)o1 | 17.8 | . | . | . | . | .
COc1ccc(-c2cn(-c3ccc(Cl)cc3)c3[n+]2CCCCC3)cc1 | . | . | . | . | / | -35
COc1ccc(OC)c(CN2C(=O)c3ccccc3C2c2nnnn2-c2ccc3c(c2)OCCO3)c1 (stereo not drawn) | . | . | . | 52 | / | .
O=[N+]([O-])c1cccc(NC(=S)N2CCc3ccccc3C2)c1 | . | . | . | . | / | -31
Cc1ccnc2c1ccc1cccnc12 | . | 80 | . | . | / | .
O=C(O)c1ccccc1C(=O)N1CCN(Cc2ccc3c(c2)OCO3)CC1 | . | . | . | . | . | .
CC(=O)N1CC(=O)N2[C@H](CO)[C@@H](c3ccc(-c4ccc(C#N)cc4)cc3)[C@@H]2C1 | / | / | / | / | / | .
CCCC#Cc1cnc2c(c1)C(=O)N([C@@H](C)CO)C[C@H](C)[C@H](CN(C)C(=O)CN1CCOCC1)O2 | . | / | . | . | . | .
O=C(Nc1cccc(N2C(=O)C=CC2=O)c1)c1cccs1 | . | 66.4 | . | . | . | .
COc1cccc(/C=C/C(=O)Nc2ccc3c(c2)OCCO3)c1OC | . | . | 60.6 | . | / | .
O=C(CN(c1ccc(Cl)cc1)S(=O)(=O)c1ccc(Cl)c([N+](=O)[O-])c1)NCCc1ccccc1 | / | 79 | . | . | . | .
